Data taken from PubChem BioAssay AID687031 (Broad Institute, 2013).
The campaign covered roughly 1,400 compounds. About 50 (4%) were called active.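 Rule for the calls: active = fitted curve reaches 30% CPE protection at or below the top valid dose, with every test run called active; inconclusive = test runs disagree, some active and some not; inactive = every test run inactive, including effects in the wrong direction.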 Only a sample is shown. Measured potencies and affinities stand elsewhere.

Experiment: antiviral rescue of DENV2-infected BHK-21 cells – cell-based, ATP luminescence, cherry-pick, dose response (AID 687031);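 note: 0% = infected DMSO wells and 100% = uninfected cell wells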
Conditions: BHK-21 DENV2 CPE protection, 5 d; series mostly up to 19.5 µM; CPE protection (higher = active): at the top concentration

CPE protection (higher = active), inactive:
Cc1ccc(S(=O)(=O)Nc2ccc3c(c2)C(=O)N([C@@H](C)CO)C[C@@H](C)[C@H](CN(C)S(=O)(=O)c2ccc(Cl)cc2)OCCCC[C@@H](C)O3)cc1 -29.8%, Cc1cc(OCC(=O)NC2CC(C)(C)NC(C)(C)C2)c(C)cc1Br -5.56%, CCc1cc(=O)oc2cc(OCC(=O)NC3CC(C)(C)NC(C)(C)C3)ccc12 3.18%, CC1(C(=O)NCc2ccccc2)CN(S(C)(=O)=O)CC(=O)N1CCc1ccc(O)cc1 (stereo not given) -2.07%, CC(C)CC1NC(=O)c2ccccc2-n2c1nc1ccccc1c2=O (stereo not given) -9.6%, Cc1ccc(S(=O)(=O)N(C)CC(=O)Oc2ccc(-c3nnco3)cc2)cc1 -21.8% [at 10 µM], N#Cc1cc2cc3c(cc2nc1Cl)OCCO3 -12.1%, CCN(CC)C1CCN(Cc2c(C(=O)N3CCCCCCC3)nc3ccc(Cl)cn23)C1 (stereo not given) -11.9%, O=C(CN1CCc2cc3c(cc2C1)OCCCO3)Nc1ccccc1 17.2%, CN(C)CCCNc1cc(O)c2ncccc2c1 -6.23%, C/C=C/c1ccc([C@@H]2[C@@H](CO)N(C(C)=O)[C@@H]2CNC(=O)CC2CC2)cc1 4.22% [at 21 µM], O=C(NCC1CC1)c1onc(CSc2ccc(F)c(F)c2)c1C(=O)NCC1CC1 10.7%, COc1cc(C)nc(N2CCC(C(=O)NCC3CCCO3)CC2)n1 (stereo not given) 18.9%, O=C(NCCS(=O)(=O)N1CCN(c2ccccc2)CC1)C1CC1 14.1%, O=C(CCc1nnc(Cc2c[nH]c3ccccc23)o1)NCCC1CCCCO1 (stereo not given) 17.1%, COC(=O)N1CCCCC1c1cc(C(=O)Nc2ccccc2Cl)no1 (stereo not given) -13.9%, COc1ccc(S(=O)(=O)N2CCCCC2c2cc(C(=O)Nc3ccccc3)no2)cc1 (stereo not given) 23%, Cc1ccc([C@H]2C[C@@H](n3cc(-c4ccc(F)cc4)nn3)[C@H](O)CN2C(=O)c2cccs2)cc1 -9.7%, CCC(=O)N1CC[C@@H]2[C@@H](CO)Nc3ccc(-c4ccc(OC)cc4)cc3[C@@H]21 -14%, O=C(O)c1ccc(CNC(=O)C2CCCN2C(=O)OCc2ccccc2)cc1 (stereo not given) 1.02%, O=C(NCc1ccccc1)c1ccccc1 -3.58%, Cc1ccc(OCc2nnc(SCc3cc(=O)[nH]c4ccccc34)n2-c2ccccc2)cc1 -15.6%, CO[C@@H]1CN(C)C(=O)c2ccc(NC(=O)Nc3cc(F)ccc3F)cc2OC[C@@H](C)N(C(=O)c2ccccn2)C[C@H]1C 17.2% [at 21 µM], CC1=C(C(=O)N(C)C)CC(CC(=O)NC2CCCCC2)C(=O)N1Cc1ccc(C(C)(C)C)cc1 (stereo not given) 17.7%, CN(CC(=O)Nc1cccc(F)c1)C(=O)c1ccccc1CCc1ccccc1 -11.4%, C[C@H](CO)N1C[C@H](C)[C@@H](CN(C)C(=O)C2CC2)Oc2cc(C#Cc3ccccc3)ccc2S1(=O)=O -7.48%, COc1cc(C)ccc1OCc1cc(C(=O)NCCN2CCCC(O)C2)no1 (stereo not given) 4.9%, Cc1cc(OCc2cc(C(=O)N(C)C(C)c3ccccn3)no2)cc(C)c1Cl (stereo not given) -3.99%, Cc1c(C(=O)N2CCCC2)oc2ccc(Br)cc12 -4.23%, C[C@@H]1CN([C@H](C)CO)C(=O)Cc2cc(NC(=O)CCCCCC(=O)Nc3ccccc3N)ccc2O[C@@H]1CN(C)Cc1ccc(C(F)(F)F)cc1 -7.66% [at 16 µM], Cc1ccc(S(=O)(=O)NC(=O)C2(C)CCN2C(=O)Cc2cccs2)cc1 (stereo not given) -2.07%, C[C@H](NC(=O)c1ncn(Cc2ccccc2)c1C(=O)N[C@@H](C)c1ccccc1)c1ccccc1 -10.4%, C[C@H](CO)N1C[C@H](C)[C@H](CN(C)C(=O)Nc2ccc(C(F)(F)F)cc2)OCCCC[C@H](C)Oc2ccc(NS(=O)(=O)c3ccc(F)cc3)cc2C1=O 7.18%, CCC(=O)N1CC[C@@H]2[C@H](CO)Nc3ccc(-c4cccc(C#N)c4)cc3[C@@H]21 22.9%, O=S(=O)(c1ccc(F)cc1)N1CC[C@@H]2[C@H]1c1cc(-c3ccc(F)cc3)ccc1N[C@@H]2CO -24%, COc1cccc(C(O)c2nc(-c3cc(F)cc(F)c3)cs2)c1 (stereo not given) -22.6%, CC(NC(=O)CCc1ccccc1)c1ccc2c(c1)OCO2 (stereo not given) 1.74%, CC(CNC(=O)Cn1ccc(NC(=O)OCc2ccccc2)nc1=O)c1ccccc1 (stereo not given) -2.22%, CCCCCCN1CCN(C2CN(Cc3ccc(F)cc3)S(=O)(=O)C2)CC1 (stereo not given) -15.2%, O=C(c1cnccn1)N1CC[C@@H]2[C@@H](CO)Nc3ccc(-c4ccccc4F)cc3[C@@H]21 -9.44% [at 21 µM], Nc1c(-c2ccccc2)nc2ncccn12 8.46%, CCCc1cc(=O)oc2c(C)c(OCC(=O)N3C[C@H]4C[C@@H](C3)c3cccc(=O)n3C4)ccc12 -5.43%, CCOc1ccc(/C=N/NC(=O)c2ccccc2O)cc1CN1CC2CC(C1)c1cccc(=O)n1C2 (stereo not given) -7.87%, COc1ccc(NS(=O)(=O)c2cccs2)cn1 5.62%, COc1cccc(OC)c1Nc1nc(C)nc2c1nnn2Cc1ccccc1Cl -19.1%
